From ChEMBL document CHEMBL4888484, “Replenishing the malaria drug discovery pipeline: Screening and hit evaluation of the MMV Hit Generation Library 1 (HGL1) against asexual blood stage Plasmodium falciparum ,using a nano luciferase reporter read-out” (2022) come the findings set out here.

In all, about 150,000 compounds went through this assay and about 540 (0.36%) showed an effect of 50% or more. This excerpt belongs to a sample that is enriched for strong results.

For the test, the system named is Plasmodium falciparum. Description: Primary screen in NF54 nanoGlo assay, in single point, at 2uM, 72h; a lower Z score goes with more inhibition. It counts as functional, Erythrocyte. The following applies: timepoint 72 hour.
On to `CCC(=O)Nc1c(S(=O)(=O)c2ccccc2)c2nc3ccccc3nc2n1[C@@H](C)c1ccccc1`, for which the “% Inhibition” value was -14% and the Z score came out at 1.29.

Consider `O=S(=O)(NC1CCc2ccc(Cl)cc21)[C@H]1COC[C@@H]1O` (some centres undefined), for which the “% Inhibition” value was -11% and the Z score came out at 1.47.

Consider `C[C@H](NC(=O)CNC(C)(C)C)c1ccc(F)cc1F`, for which the “% Inhibition” value is -4% and the Z score came to 0.48.

With `CN1CCC(N(C)C(=O)c2ccccc2NC2CCCCC2)CC1`, the “% Inhibition” value is given as 6% and the Z score is given as -1.03.

On to `Cc1cnccc1NCCNC1CCN(c2ccc(Cl)cc2)CC1`, for which the “% Inhibition” value is recorded as 99% and the Z score is on record as -17.94.

For `CN1CCN(c2nc3c(c(Oc4cccc(F)c4)n2)CN(S(=O)(=O)c2cccc(Cl)c2)CC3)CC1`, the “% Inhibition” value was determined as -5% and the Z score is 0.66.

Consider `CC(C)CC(=O)N(Cc1nccn1Cc1ccc(Cl)cc1Cl)CC1CC1`, for which the “% Inhibition” value is -8% and the Z score was determined as 0.76.

For `Cc1c(C(=O)[C@H](C#N)c2nnc(N3CCOCC3)n2-c2ccccc2)nnn1-c1ccc(F)cc1`, the “% Inhibition” value is reported as -7% and the Z score was 1.18.

As for `c1ccc(C2=NN(c3ccc(-c4cc(-c5ccccc5)[n+](-c5ccccc5)c(-c5ccccc5)c4)cc3)[C@H](c3ccccc3)C2)cc1`, the “% Inhibition” value stood at 91% and the Z score is on record as -14.02.

`Cc1nonc1CN1CC[C@@]2(CCCN(C3CCCCC3)C2=O)C1`: the “% Inhibition” value worked out at -1% and the Z score is reported as 0.17.

As to `O=C(COC[C@H]1CCCCO1)NC(C1CC1)C1CC1`, the “% Inhibition” value was -8% and the Z score was 1.05.

As to `Cc1noc(CNC(=O)c2ccc3[nH]c(=O)[nH]c3c2)n1`, the “% Inhibition” value is on record as -7% and the Z score was 1.3.

On to `Clc1ccc(COc2ccc(Cl)cc2CNCCCn2ccnc2)c(Cl)c1`, for which the “% Inhibition” value was determined as 94% and the Z score was -11.1.

For the compound `Brc1ccc(-c2csc(Cc3nc(-c4ccc(Br)cc4)cs3)n2)cc1`, the “% Inhibition” value was -3% and the Z score was found to be 0.3.

As for `Nc1nc(N2CCN(Cc3ccc(F)cc3)CC2)cc([C@H]2C[C@@H](N)C2)n1`, the “% Inhibition” value is given as 16% and the Z score is -2.35.

`O=C1[C@@H]2C(c3ccccc3Cl)=NO[C@@H]2C(=O)N1c1ccc2ccccc2c1`: the “% Inhibition” value was -9% and the Z score was 1.2.

With `Fc1cnc(OC2Cc3ccccc3C2)nc1`, the “% Inhibition” value is listed as 60% and the Z score worked out at -5.26.

Consider `O=C(N[C@@H]1CN(Cc2ccc(CO)o2)CCC[C@H]1O)c1ccc(OCc2ccccc2)cc1`, for which the “% Inhibition” value is 26% and the Z score was determined as -2.94.

As for `C[C@@H](CN1CCc2ccccc2C1)NC(=O)c1cnc2c(c1)CCCC2`, the “% Inhibition” value came out at -3% and the Z score is given as 0.47.

For `CC[C@H]1CN(Cc2cccn2-c2nccs2)CCN1C`, the “% Inhibition” value was -2% and the Z score was 0.41.

As to `CCN(CCN(C)C)C(=O)c1cccc(-c2ccc3nccc(N)c3c2)c1`, the “% Inhibition” value amounted to 96% and the Z score is reported as -13.62.

With `N#CCc1ncc(CCN2C(=O)c3ccccc3C2=O)s1`, the “% Inhibition” value is 51% and the Z score is -6.59.

Consider `CCOc1cc(C(=O)Nc2ccc3nc4c(c(Nc5ccc(OC)c(OC)c5)c3c2)CCCC4)cc(OCC)c1OCC`, for which the “% Inhibition” value is 93% and the Z score is recorded as -11.16.

On to `Cc1cc(CNC(=O)N[C@@H]2CCc3cc(F)ccc32)on1`, for which the “% Inhibition” value was -7% and the Z score turned out to be 0.96.

`O=C(O)[C@H]1CCCN(c2nc(-c3ccsc3)nc3ccccc23)C1`: the “% Inhibition” value is -12% and the Z score stood at 2.15.

For the compound `Cc1ccc(Nc2nc(N)nc(CN3CCCCCCC3)n2)cc1`, the “% Inhibition” value came out at -5% and the Z score was 0.66.

Turning to `CC[C@H](Oc1ccccc1C)c1nnc(C2(c3ccccc3)CC2)o1`, the “% Inhibition” value was -15% and the Z score is recorded as 1.76.

For the compound `Clc1cccc(OC2CN(C[C@@H]3CCCN4CCCC[C@H]34)C2)c1`, the “% Inhibition” value was determined as 3% and the Z score is -0.42.

As to `O=C(NCCCOCC(F)(F)F)NC1CCCC2OCCC12` (centres undefined), the “% Inhibition” value is -14% and the Z score is recorded as 1.44.

Consider `NC(=O)c1ccccc1NC(=O)C1CCN(c2cc(N3CCCC3)ncn2)CC1`, for which the “% Inhibition” value is 7% and the Z score is listed as -1.36.

For the compound `CCc1cnccc1NC(=O)CCCC1CCOCC1`, the “% Inhibition” value is recorded as -3% and the Z score was determined as 0.38.

On to `S=c1cc(-c2ccccc2)n(CCCc2ccccc2)c2c1CCCC2`, for which the “% Inhibition” value is listed as -6% and the Z score is listed as 0.85.

As for `Cc1cc(C)c2nc(N3CCC(C(=O)NC4CCCCCC4)CC3)sc2c1`, the “% Inhibition” value is -8% and the Z score is listed as 1.22.

For the compound `Cc1c([C@@H](NCc2ncccc2O)C(C)C)oc2ccccc12`, the “% Inhibition” value stood at 97% and the Z score is -8.67.

Turning to `CC1CC(C(=O)NCCCn2cn[nH]c2=O)CC(C)(C)C1` (centres undefined), the “% Inhibition” value is 0% and the Z score was determined as 0.05.

Consider `COc1ccc(C(=O)Nc2ccc3nc(N4CCC(C)CC4)cc(C)c3c2)cc1OC`, for which the “% Inhibition” value was 7% and the Z score was -1.1.

With `C[C@H](NCc1ccccc1CN1CCOCC1)C(=O)Nc1cccc2ccccc12`, the “% Inhibition” value is given as -7% and the Z score is recorded as 1.29.

For the compound `CC(C)Nc1nc2nonc2n2nnnc12`, the “% Inhibition” value is listed as 31% and the Z score came out at -3.95.

Regarding `O=C(Nc1cccc(CNc2ncccn2)c1)c1ccco1`, the “% Inhibition” value is recorded as -4% and the Z score was determined as 0.39.

Take `COc1cccc(NC(=O)C23CCCN2CCC3)c1`: the “% Inhibition” value is reported as -8% and the Z score is on record as 1.16.

As to `CCOc1nc(-c2cccc(F)c2)n(-c2ccc(NC(=O)Nc3ccc(F)cc3F)cc2)n1`, the “% Inhibition” value is given as -9% and the Z score was found to be 1.18.

As for `CCc1ccc(/C=C/c2c[nH]c3ccccc23)[n+](CC)c1`, the “% Inhibition” value was 93% and the Z score is on record as -8.52.

Turning to `Cc1ccc(-n2nc3c(=O)n([C@@H](C)C(=O)NCc4ccc(Cl)cc4)nc(C)c3c2C)cc1`, the “% Inhibition” value is recorded as 10% and the Z score was found to be -1.13.

In the case of `COc1ccc(CN2CCc3cc(OC)c(OC)cc3[C@@H]2CNC(=O)Cc2ccccc2)cc1`, the “% Inhibition” value was -3% and the Z score is 0.38.

Turning to `CC1(C)CCCN1S(=O)(=O)c1onc(C2CC2)c1Cl`, the “% Inhibition” value is -3% and the Z score is on record as 0.41.

Take `COc1ccc(-c2nccn3cc(C(=O)N4CCCCCC4)nc23)cc1`: the “% Inhibition” value came to 51% and the Z score is on record as 0.03.

On to `Nc1nnnn1CC(=O)N[C@H]1CC(=O)Nc2ccccc21`, for which the “% Inhibition” value was 10% and the Z score is -1.71.

In the case of `Cc1cccc2ncnc(N(C)[C@@H](C)Cc3ccc(O)cc3)c12`, the “% Inhibition” value is given as 77% and the Z score is on record as -16.2.

`Oc1cccc(CN2CCC3(CC2)C[C@H](c2ccccc2)CN(C2CC2)C3)c1`: the “% Inhibition” value turned out to be 76% and the Z score was -2.68.

As to `CC(C)(C)[C@H]1CCc2c(sc(NC(=O)c3cc(-c4ccccc4)nc4ccccc34)c2C#N)C1`, the “% Inhibition” value is 13% and the Z score was -1.58.

As for `CNC(=O)[C@@H]1C[C@@H](NCc2ccc(C(F)(F)F)cc2)CN1CC(c1ccccc1)c1ccccc1`, the “% Inhibition” value is on record as 2% and the Z score is -0.22.

For the compound `Cc1cc2nc[nH]c2c(NC(=O)CCc2cc3n(n2)CCNC3)c1C`, the “% Inhibition” value was -7% and the Z score stood at 1.44.

For `CCOc1cc(C(c2c(C)n(C)n(-c3ccccc3)c2=O)c2c(C)n(C)n(-c3ccccc3)c2=O)ccc1OCc1ccccc1`, the “% Inhibition” value stood at 75% and the Z score is -5.78.

In the case of `O=C1CCN(Cc2cc3cc4c(cc3nc2-c2ccc(Cl)cc2)OCO4)CCN1`, the “% Inhibition” value turned out to be 2% and the Z score is reported as -0.18.

With `O=C(Cc1ccc(N(Cc2ccc(F)cc2)C(=O)c2cccc(F)c2)cc1)NCc1ccccc1`, the “% Inhibition” value was -2% and the Z score was found to be 0.3.

`CC(C)(C)OC(=O)N[C@@H]1CCCN(Cc2nc(-c3ccco3)no2)C1`: the “% Inhibition” value worked out at -11% and the Z score is 1.1.

`O=C(COc1ccc(Cl)cc1)N1CC[C@H](Oc2ccc3ccccc3n2)C1`: the “% Inhibition” value is reported as -18% and the Z score is 3.35.

In general, % Inhibition refers to the relative decrease from the control value, in per cent.
